# Assay results from PubChem BioAssay AID485317 (Broad Institute, 2010).
# Hit rate of the full screen: of about 290,000 compounds, about 11,000 (3.8%) were called active.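 The calls were made as follows: active = mean replicate inhibition above about 79%, with every replicate also reaching it (limit read from the data); inconclusive = only one of the two criteria met; inactive = mean below limit and not every replicate reaching it.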 Many of the other results were omitted from the sample, so actives are more common in it than they were.
# Target: FAD-linked sulfhydryl oxidase ALR (Homo sapiens) (UniProt P55789)
# Experiment: ALR-catalysed DTT oxidation blockers – biochemical, H2O2 detection, HRP-luminol luminescence, single point, primary screen (AID 485317)
# Details: purified ALR, hits give high values, concentration not given here
# FAD-linked sulfhydryl oxidase ALR (Homo sapiens), sequence (P55789 whole entry, looked up): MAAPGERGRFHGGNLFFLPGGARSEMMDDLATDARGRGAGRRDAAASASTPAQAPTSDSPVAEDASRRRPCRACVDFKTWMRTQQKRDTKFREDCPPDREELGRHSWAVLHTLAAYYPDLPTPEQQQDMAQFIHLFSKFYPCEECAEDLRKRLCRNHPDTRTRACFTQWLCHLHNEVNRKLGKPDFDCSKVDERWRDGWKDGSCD
row,SMILES,inhibition
1,COc1ccc(C(=O)COC(=O)C(O)c2ccccc2)c(OC)c1 (centres undefined),-0.55% (inactive)
2,COc1ccc(CNCCCO)cc1OC,1.87% (inactive)
3,O=C(COC(=O)COc1ccccc1F)Nc1cccc(S(=O)(=O)N2CCCCC2)c1,-10.2% (inactive)
4,Nc1c(-c2ccccc2)nnn1Cc1ccccc1,-6.35% (inactive)
5,CCOc1ccc(-n2c(SCC(=O)OC)nc3sc4c(c3c2=O)CCN(C)C4)cc1,99.2% (active)
6,CSc1nc(C)cc(SC(C(C)=O)C(=O)Nc2ccccc2)n1 (centres undefined),92.7% (active)
7,CCOC(=O)CSC1=N/C(=C/c2ccc(-n3cncn3)cc2)C(=O)N1C(C)=O,97.6% (active)
8,Cc1ccc(C(=O)N/C(=C/c2cccs2)C(=O)NCC2CCCO2)cc1 (centres undefined),-0.67% (inactive)
9,COC(=O)[C@]1(CC(C)C)N[C@H](c2ccc(SC3CCCCC3)cc2)[C@@H]2C(=O)N(C)C(=O)[C@@H]21,-4.22% (inactive)
10,CCCN(CC(=O)Nc1ccccc1C)C(=O)c1ccc2[nH]c3c(c2c1)CC(C)CC3 (centres undefined),-1.42% (inactive)
11,COC(=O)NNC1=CC(=O)CC(C)(C)C1,5.45% (inactive)
12,Cc1nccn1CC(=O)N/N=C/c1ccc(O)c(O)c1,99.4% (active)
13,COc1cc(OC)cc(-c2c(C#Cc3ccsc3)c3cc(-c4ccc(SC)cc4)ccc3n2C)c1,-4.93% (inactive)
14,CC1(C)C2CC[C@]3(C)C(CC=C4[C@@H]5C[C@@](C)(CO)CC[C@]5(C(=O)O)CC[C@]43C)[C@@]2(C)CC[C@@H]1O (some centres undefined),-8.21% (inactive)
15,O=C1CSC(=S)N1c1ccc(O)cc1,91.3% (active)
16,C#CCNC(=O)[C@H](Cc1ccc(C(=O)c2ccccc2)cc1)NC(=O)OC(C)(C)C,-2.67% (inactive)
17,O=C(NCc1ccccc1CN1CCCC1)C1CCN(S(=O)(=O)c2ccc(Cl)cc2)CC1,2.81% (inactive)
18,CCC(C)Cn1c(O)cc2nn(-c3nc4ccccc4s3)c(=O)c-2c1C (centres undefined),98.9% (active)
19,COC(=O)c1ccc(COC(=O)CNC(=O)c2cccc(OC)c2)o1,0.754% (inactive)
20,CCn1c(CN2C(=O)CSc3ccccc32)n[nH]c1=S,91.7% (active)
21,CN(CC(=O)Nc1ccc(F)c(F)c1F)C(=O)Cn1cnc2c1c(=O)n(C)c(=O)n2C,-6.05% (inactive)
22,CC(=O)NCCn1c(SCC(=O)Nc2ccc(C)cc2)nc2ccccc2c1=O,-3.53% (inactive)
23,CC(C)(C)NCc1cc(Br)ccc1OC1CCCC1,-4.37% (inactive)
24,CCCCCC(=O)N1CCN(S(=O)(=O)c2ccc3c(c2)OCCCO3)CC1,1.7% (inactive)

row,SMILES,inhibition
1,CCCC(=O)N1CCc2[nH]c3ccccc3c2C1,-30.4% (inactive)
2,Cc1sc2ncnc(N3CCC(C(=O)Nc4ccc(F)cc4Cl)CC3)c2c1C,1.27% (inactive)
3,CC1CC(=NNC(=O)C2COc3ccccc3O2)CC(C)(C)C1 (centres undefined),14.3% (inactive)
4,COc1ccc(C(=O)CSc2n[nH]c(N)n2)cc1,-11% (inactive)
5,O=C(CSc1ccccc1)Nc1cccc(S(=O)(=O)N2CCOCC2)c1,-1.29% (inactive)
6,CCC(C)c1ccc(NC(=O)COC(=O)C2CCCC2)cc1 (centres undefined),0.804% (inactive)
7,COc1ccc2[nH]c3ccc(OC)cc3c2c1,97.3% (active)
8,N#Cc1ccc(C2=CC(=O)C[C@H](c3ccc(Cl)cc3)C2)cc1,-5.77% (inactive)
9,CCN(CCCNC(=O)CCn1c(=O)[nH]c2ccsc2c1=O)c1ccccc1,99.3% (active)
10,COc1ccccc1OCCNC(=O)C(CCSC)NC(=O)COc1ccccc1 (centres undefined),0.393% (inactive)
11,COc1cc(C(=O)NCc2nnc(SCC(=O)c3ccc(Cl)cc3)o2)cc(OC)c1OC,-31.3% (inactive)
12,CCN(CC(=O)NCc1ccc(F)cc1)S(=O)(=O)c1ccc(Cl)s1,-4.96% (inactive)
13,O=C(Nc1cccc(S(=O)(=O)N2CCOCC2)c1)C12CC3CC(CC(C3)C1)C2,-1.07% (inactive)
14,Cc1ccc(CS(=O)(=O)c2ncc(Cl)c(C(=O)Nc3nnc(C)s3)n2)cc1,97.5% (active)
15,CC(=O)c1ccc2c(c1)c1ccccc1n2CC(C)C,-8.57% (inactive)
16,CCc1ccc(CN(C)C(=O)CCc2nnc(-c3ccc(-c4ccccc4)cc3)o2)nc1,-6.23% (inactive)
17,COc1cc(SC)ccc1C(=O)NNC(=O)C1COc2ccccc2O1 (centres undefined),0.292% (inactive)
18,O=C(c1ccncc1)N1CCN(S(=O)(=O)c2cccc([N+](=O)[O-])c2)CC1,-48.9% (inactive)
19,O=C(Nc1sc2c(c1C(=O)O)CCC2)c1ccccc1F,98.3% (active)
20,Cc1cc(C)nc(S/C=C/C(=O)c2ccccc2)n1,18.2% (inactive)
21,COc1ccc(NC(=O)CSc2nc3ccccc3c(=O)n2C)cc1,-13.7% (inactive)
22,Cc1ccc(S(=O)(=O)NCCC(=O)NC2CCN(Cc3ccccc3)CC2)cc1,6.19% (inactive)
23,Cc1noc(C)c1NC(=O)Nc1cccc2c1O[C@H](CN(C)S(=O)(=O)c1c(C)noc1C)[C@@H](C)CN([C@H](C)CO)C2=O,1.87% (inactive)
24,COc1ccc(C(=O)Oc2cc(/C=N/NS(=O)(=O)c3ccc(C)cc3)ccc2OC)cc1,-2.65% (inactive)

row,SMILES,inhibition
1,CCc1ccc(C(=O)NC(=S)Nc2ccccc2N2CCOCC2)cc1,-1.76% (inactive)
2,CCOC(=O)c1c(N)nn(C(=O)c2ccccc2)c1-c1ccccc1,3.16% (inactive)
3,COc1ccc(C2CC(c3cccs3)=NN2C(=O)CCC(=O)O)cc1OC (centres undefined),5.58% (inactive)
4,C/C(N)=C(/C#N)C(=O)COC(=O)CNS(=O)(=O)c1ccc(C)cc1,-12.8% (inactive)
5,CCCCCNC(=O)C1c2ccccc2Oc2ccccc21,-7.1% (inactive)
6,O=C1CSC(c2cccc(F)c2)N1c1ccc(O)cc1 (centres undefined),-57.5% (inactive)
7,O=C(CSC1=Nc2ccccc2C2=NC(c3ccccc3)C(=O)N12)NCC1CCCO1 (centres undefined),-17.3% (inactive)
8,C#CCN(N(C)c1ncc(C(F)(F)F)cc1Cl)S(=O)(=O)c1ccc2ccccc2c1,89.2% (active)
9,COc1ccccc1-n1ccnc1SCC(=O)NC(C)(C)C,17.9% (inactive)
10,O=C(C1=C(O)C(=O)N(c2ncccn2)C1c1cccs1)c1ccco1 (centres undefined),21.9% (inactive)
11,O=C(CCCCO)c1ccc(O)c(Cl)c1,7.83% (inactive)
12,COc1ccc(NC(=O)CSc2nc(NS(=O)(=O)c3ccc(C)cc3)cc(=O)[nH]2)cc1,98.9% (active)
13,CCOC(=O)c1sc(NC(=O)CSc2nc(O)c(Cc3ccccc3)c(=O)[nH]2)nc1C,98.6% (active)
14,CC1CN(C(=O)c2ccc([N+](=O)[O-])s2)CC(C)O1 (centres undefined),-91.3% (inactive)
15,Cc1cc(C(=O)OC(C)C(=O)NC2CCCCC2C)c(C)o1 (centres undefined),2.82% (inactive)
16,CC(=O)Nc1cccc(-c2csc(Nc3cccc(C)n3)n2)c1,-4.7% (inactive)
17,O=C(CN1C(=O)NC2(CCCC2)C1=O)OCCOc1ccc(F)cc1,-0.86% (inactive)
18,CCCC[C@@H]1CN=C(N)N1CCCC,4.8% (inactive)
19,Cc1nc2ccccc2c(=O)n1-c1ccc(F)c(NC(=O)c2cccs2)c1,-7.89% (inactive)
20,COc1cc(/C=N/O)cc(Br)c1OS(=O)(=O)c1ccc(C)cc1,-15% (inactive)
21,O=C(Nc1nc(-c2cccnc2)cs1)c1ccccc1F,1.15% (inactive)
22,O=C(CSc1ncnc2sccc12)N1CCN(C(=O)c2cccs2)CC1,3.8% (inactive)
23,COc1ccc2c(c1)C=CC1(O2)N(CCO)c2ccccc2C1(C)C (centres undefined),-8.22% (inactive)
24,CCCCN1C(=O)/C(=C2/C=CC=CN2C)SC1=S,99% (active)

row,SMILES,inhibition
1,O=C1C=C(c2cccc(Cl)c2O)C[C@@H](c2ccc(F)cc2)C1,19.8% (inactive)
2,COc1ccc(OC)c(Nc2nc(-c3ccc(O)c(O)c3)cs2)c1,94.7% (active)
3,CCOC(=O)CCCCCC(=O)Nc1ccc2c(c1)CC(=O)N([C@@H](C)CO)C[C@H](C)[C@@H](CN(C)Cc1ccccc1)O2,-2.17% (inactive)
4,O=C1/C(=C\c2cccnc2)CN(Cc2ccccc2)C/C1=C\c1cccnc1,96.1% (active)
5,CC(C)/C=N/NC(=O)c1cc(Br)ccc1O,44.3% (inactive)
6,Nc1nc(SCC(=O)NN(c2ccccc2)c2ccccc2)n[nH]1,87.6% (active)
7,CCc1ccc(-c2cc(C(=O)NCc3ccco3)c3ccccc3n2)s1,52.8% (inactive)
8,C=CCSc1nnc(N2C(=O)C(O)=C(C(=O)c3ccco3)C2c2ccc(F)cc2)s1 (centres undefined),98% (active)
9,Cc1ccc(NC(=O)CN(C)C(=O)c2ccc(Cl)c(S(=O)(=O)NCc3ccco3)c2)cc1,-3.45% (inactive)
10,CS(=O)(=O)c1ccc(C(=O)NNC(=O)c2cccs2)cc1,-4.92% (inactive)
11,CCC(=O)NC(=S)Nc1ccc(NC(=O)c2ccco2)c(Cl)c1,-18.1% (inactive)
12,O=C(NN1CCOCC1)c1cccc(F)c1,-5.96% (inactive)
13,O=C(COC(=O)c1cccnc1Cl)Nc1ccc(S(=O)(=O)N2CCOCC2)cc1,-2.58% (inactive)
14,CC(=O)c1cccc(OCC(=O)OCC(=O)Nc2cc(S(=O)(=O)N3CCCCC3)ccc2C)c1,-1.77% (inactive)
15,Cc1ccc(CNS(=O)(=O)CCNC(=O)c2ccccc2)cc1,0.449% (inactive)
16,CCN(CC)S(=O)(=O)c1ccc2[nH]c(=O)cc(C(=O)N(C)C3CCS(=O)(=O)C3)c2c1 (centres undefined),-1.56% (inactive)
17,CCN(c1ccccc1)S(=O)(=O)c1ccc(C(=O)Nc2ccccc2OC)cc1,2.02% (inactive)
18,COc1ccccc1-c1sc2ccccc2c1-c1ccc(Br)nc1,-3.77% (inactive)
19,O=c1[nH]c(SCc2ccccc2)nnc1-c1ccccc1,-6.49% (inactive)
20,CN(CC(=O)Nc1ccc(Cl)cc1)C(=O)c1ccc(COc2ccccc2)cc1,-2.8% (inactive)
21,Cn1c(Nc2cccc(Cl)c2)nc2ccccc21,10.5% (inactive)
22,O=C(OCc1nc2ccccc2[nH]1)C1CCCCC1,0.03% (inactive)
